Only some compounds are listed: those with a hit (about 7.6% of all), similar ones and a draw of the others.
NS3h inh CB: blocks HCV NS3 helicase binding to DNA; 1.6% of 16,000 active; AID 687043; inhibition, % at 100 µM; NS3h Cy5-dT15 DNA binding, fluorescence polarization;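 active = inhibition above the average over every tested compound plus 3 SD, cut at about 40% in these data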
Cy5 interf NS3h: enhances or quenches Cy5 fluorescence in NS3h assay | 6% of 16,000 active | AID 720488 | fluorescence interference ratio at 100 µM | Cy5-dT15 DNA with NS3h, fluorescence interference; actives lie on both sides; signal over control mean, under 1 quenches;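 active = compound fluorescence over control fluorescence at most 0.8, a quencher, or at least a set upper limit, an enhancer; inactive = ratio between 0.8 and the set upper limit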
An asterisk follows results filed as active.

SMILES	NS3h inh CB	Cy5 interf NS3h
CCOc1ccc(C2=C/C(=C/c3ccc(OC)cc3)C(=O)O2)cc1	9	1
COCCOC(=O)c1c(C)oc2ccc(OCc3ccccc3F)cc12	9	0.92
CCOc1ccc(C(=O)Nc2ccc(N3CCOCC3)c(Cl)c2)cc1Cl	10	0.98
Cc1ccc(NC(=O)CCNS(=O)(=O)c2ccc(C)cc2)cc1	6	0.97
Cc1cc(Cl)ccc1OCC(=O)Nc1ccc(Br)cn1	12	0.76*
Cc1cc(C)c(-n2c(O)c(C=C3C=Nc4ccccc43)c(=O)[nH]c2=O)c(C)c1	3	1
CC(=O)N(C)N1c2ccccc2CCc2ccccc21	4	1.1
CCOC(=O)C1=C(C)N=c2s/c(=C\c3ccc([N+](=O)[O-])o3)c(=O)n2C1c1ccccc1Cl (configuration not stated)	19	0.71*
CCCn1c(NC(=O)c2ccc(Cl)cc2)nc2ccccc21	0	1
COc1ccccc1CN1CCN(S(C)(=O)=O)CC1	5	0.77*
CC(C)C(=O)Nc1ccc2oc(-c3cccc4ccccc34)nc2c1	3	0.97
COc1cc(/C=C2/SC(=S)N(CC(=O)O)C2=O)ccc1OC(=O)c1cccc(C)c1	29	0.94
O=C(NC(CS)C(=O)O)c1cncc(O)c1 (configuration not stated)	0	0.64*
CCc1ccccc1N1C(=O)/C(=C/c2cc(C)n(C)c2C)C(=O)NC1=S	10	1.2*
CCOC(=O)c1ccc(NC(=O)CC2SC(=O)NC2=O)cc1 (configuration not stated)	-15	1
O=C(NCc1ccccc1)c1nn2c(C(F)(F)F)cc(-c3cccs3)nc2c1Cl	18	1
COC(=O)c1ccc(-c2ccc(/C=C3/SC(=S)N(C)C3=O)o2)cc1	-7	0.88
CC(=O)Nc1ccc(-n2c(C)cc(/C=C(/C#N)C(=O)Nc3ccccc3C)c2C)cc1	-7	0.99
CC(=O)Nc1ccccc1NC(=O)c1ccc(Br)cc1	9	1.2*
Cc1ccc(NC(=O)c2cc3ccccc3cc2O)c(C)c1	11	0.77*
Cc1ccc(S(=O)(=O)N2CCC(=O)C(C)C2)cc1 (configuration not stated)	17	0.74*
C=CCN1C(=O)/C(=C\c2ccc(OC(=O)c3cccc(Br)c3)cc2)SC1=S	7	0.75*
CC1(C)CC(=O)C2=C(C1)OC1=C(C(=O)CC(C)(C)C1)C2c1cccc([N+](=O)[O-])c1	15	1
O=C(NC(=S)Nc1ccc2oc(-c3cc(I)ccc3Cl)nc2c1)c1ccco1	-19	1.1
COc1ccc(C2N(Cc3ccccc3)CCN2Cc2ccccc2)cc1OC	12	0.91
SMILES	NS3h inh CB	Cy5 interf NS3h
Cc1cccc(/C(N)=N\OC(=O)COc2ccccc2)c1	8	0.97
Cc1cccc(NCCC(=O)c2cccs2)c1C	7	0.78*
COc1cc(/C=C2\C(=O)NN(c3ccccc3)C2=O)cc(Br)c1OCC(=O)O	29	1.1
COc1ccccc1-n1cnc2cc(Nc3nnc(C)c4ccccc34)ccc21	-2	0.93
COc1ccc(Cl)cc1N(CC(=O)NCC(C)C)S(=O)(=O)c1ccc(C)c([N+](=O)[O-])c1	19	0.71*
COc1ccc(Br)cc1C(=O)Nc1ccc2oc(-c3ccccc3F)nc2c1	-87	1.2*
COc1cc(/C=C2/C(C)=C(C#N)c3nc(N)c(C#N)c(C)c32)c([N+](=O)[O-])cc1OC	47*	0.97
CCOc1ccccc1NC(=O)c1c(NC(=O)Cc2ccccc2)sc2c1CCCCC2	6	1.1
N#Cc1c(-c2ccc([N+](=O)[O-])cc2)c2c([nH]c1=S)CCCC2	31	1
COc1ccc(/C=C2\C(=O)NC(=S)N(c3ccc(Br)cc3C)C2=O)cc1[N+](=O)[O-]	15	0.93
Cc1cc([N+](=O)[O-])c(-c2ccc(C=C3C(=O)c4ccccc4C3=O)o2)cc1Cl	6	1
CN1C(=O)/C(=C\c2ccc(OCCOc3ccc(Br)cc3)cc2)SC1=S	4	1
O=C(NCC1CCCO1)C(=O)Nc1ccc(F)cc1 (configuration not stated)	2	1
C=CCN1C(=O)NC(=O)/C(=C/c2ccc(OC)c(OCc3ccc(Cl)cc3)c2)C1=O	9	1
O=C(CC1(O)C(=O)Nc2ccccc21)c1ccco1 (configuration not stated)	7	0.78*
COCCCn1c(O)c(C2=c3ccccc3=NC2=O)sc1=S	20	1
Cc1ccc(C(=O)O)cc1N1C(=O)C2C3C=CC(C3)C2C1=O (configuration not stated)	-3	1.1
CCOC(=O)c1ccc(-c2ccc(/C=C(\C#N)C(=O)Nc3ccc(OC)cc3)o2)cc1	0	0.98
COC(=O)c1nnn(-c2cc3nccnc3cc2F)c1C(=O)OC	6	0.72*
COc1ccc(/C(N)=N\OC(=O)c2ccc(Cl)cc2Cl)cc1	13	1
COc1ccc(N(CC(=O)NC(C)c2ccccc2)S(C)(=O)=O)cc1Cl (configuration not stated)	-6	0.95
CCN(CC)C(=O)CN(c1cc(Cl)ccc1OC)S(=O)(=O)c1ccc(C)c([N+](=O)[O-])c1	12	1.1
O=[N+]([O-])c1cccc(CONc2ncnc3nonc23)c1	6	0.84
NS(=O)(=O)c1ccc(-c2ccc(/C=C3/C(=O)NN(c4cccc(Cl)c4)C3=O)o2)cc1	7	1

Assay outcomes as filed in PubChem.
